Potency and affinity values are given separately. Values without a mark were called inactive. How the calls were made is not given here.

The test in a line: viability loss in HEK293 cells – cell-based, plate reader, cherry-picked samples, cytotoxicity control, dose response (AID 743446). As to conditions: stronger effect = lower value; at 26 µM unless noted.
As to `CC(=O)c1ccc(S(=O)(=O)N2CCC(NC(=O)Nc3cccc(F)c3)CC2)cc1`, the max activity was 28.3% [at 3 µM].

For `COc1ccc(-n2sc3ccc(F)cc3c2=O)cc1`, the max activity was -22.4% [at 0.05 µM].

`O=C(O)c1ccc(-c2noc(-c3ccccc3Cl)n2)cc1`: the max activity was -20.2% [at 6 µM].

`CN1c2ccc(-c3ccc(F)cc3)cc2[C@H]2[C@H](CCN2C(=O)Nc2ccc(F)cc2)[C@H]1CO`: the max activity is 39.2% [at 1.6 µM].

On to `Cc1ccc(NC(=O)c2ncn(CC(=O)NCc3ccc4[nH]ccc4c3)n2)cc1C`, for which the max activity is 8.88%.

Take `COc1ccccc1CNS(=O)(=O)c1ccc(N2CCCC2)cc1Br`: the max activity was -9.37%.

On to `CCCCC(=O)N(C)c1c(C)nc2ccc(C(=O)N3CCCCC3)cn12`, for which the max activity is -12.7% [at 12 µM].

Consider `COc1ccc2oc(C(=O)NCCc3ccccc3)c(C)c2c1`, for which the max activity is -55.4%.

With `O=C(Nc1ccc(N2CCOCC2)cc1)c1cnccn1`, the max activity was -6.24% [at 3 µM].

`Cn1cccc1C(=O)OCC(=O)Nc1ccc2c(c1)OCCO2`: the max activity was -17.1%.

As for `C[C@H]1CCCCO[C@@H](CN(C)C(=O)Nc2ccc3c(c2)OCO3)[C@@H](C)CN([C@@H](C)CO)C(=O)c2cc(NC(=O)NC3CCCCC3)ccc2O1`, the max activity is 26.2% [at 23.5 µM].

As to `CO[C@@H]1CN(C)C(=O)c2ccc(NC(=O)C3CC3)cc2OC[C@@H](C)NC[C@@H]1C`, the max activity was 12% [at 3 µM].

For `COc1ccc(C(=O)Nc2ccc3ccccc3n2)c(OC)c1OC`, the max activity was -6.81% [at 0.1 µM].

As for `O=C(CCc1nnc(CCCCc2ccccc2)o1)N1CCCC(O)C1` (stereo unspecified), the max activity was -17.7% [at 0.1 µM].

With `CCOc1ccc(C(=O)Nc2nnc(SCC(=O)NCC3CCCO3)s2)cc1` (stereo unspecified), the max activity is 27.5% [at 3 µM].

For the compound `CCCc1nc(SCC(=O)N2CCC(Cc3ccccc3)CC2)c2c(=O)n(C)c(=O)n(C)c2n1`, the max activity is 11.8% [at 0.05 µM].

As for `O=C(Nc1ccc(Cl)cc1)Nc1ccccc1C(=O)O`, the max activity is 16.5% [at 0.1 µM].

Consider `COCCn1c(C)cc(C(=O)CSc2nc3ccccc3s2)c1C`, for which the max activity is -17.4%.

As for `C=CCN1CCN(C(=O)CCCc2ccccc2)CC1`, the max activity was 69.3% [at 12 µM].

For the compound `Cc1ccccc1OCC(=O)Nc1cccc(C(=O)O)c1`, the max activity is 6.54%.

In the case of `COc1cc(NC(=O)c2cccs2)c(C(=O)OCC(=O)c2cc(C)n(-c3ccccc3)c2C)cc1OC`, the max activity is 17.2%.

Turning to `COc1ccc(N(CC(=O)NCc2cccs2)S(=O)(=O)c2ccc(C(C)=O)cc2)cc1`, the max activity is -10.6% [at 3 µM].

Turning to `O=C(Nc1cccc(C(=O)O)c1)Nc1ccccc1Cl`, the max activity is -26.9% [at 6 µM].

As for `O=C(Nc1ccc(Cl)c(S(=O)(=O)N2CCOCC2)c1)c1ccc2c(c1)OCCO2`, the max activity was -8.36% [at 3 µM].

Consider `Cc1ccnc(N2C(=O)c3ccccc3C2Nc2ccc3c(c2)OCCO3)c1` (stereo unspecified), for which the max activity was 25.2% [at 0.05 µM].

With `C[C@H](CO)N1C[C@H](C)[C@H](CN(C)C(=O)Nc2ccc(C(F)(F)F)cc2)OCCCC[C@H](C)Oc2ccc(NC(=O)NC3CCCCC3)cc2C1=O`, the max activity is 66%.

For the origin of these results see PubChem BioAssay AID743446 (Broad Institute, 2014).
